PubChem BioAssay (Tox21)
Activity calls are given as the source filed them. The call rests on the fitted dose curve; in most records, active means well fitted curve in the direction sought with a large enough effect in the repeat runs; inconclusive means weak or mixed curves; inactive means flat fitted curve, though single readings scatter. Non-standard residues stand in square brackets, D forms with d. Residues, ends and D or L forms follow the SMILES beside them. *: point of attachment. Sta = CC(C)C[C@H](N)[C@@H](O)CC(=O)O; Isovaleryl = CC(C)CC(=O)*

Assay: qHTS assay to test for compound auto fluorescence at 590 nm (red) in HEK293 cells (AID 720679)
Conditions: red autofluorescence 540/590 nm; series mostly up to 91.3 µM
How it was run: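 Intensity at 540nm excitation and 590nm emission is reported as Rose Bengal sodium-equivalent autofluorescence. Measurements followed overnight exposure (37C, 5% CO2) of HEK293 cells, 2,000 per well, to 23 nL compound.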
On the % scale 0 is the no-effect control and ±100 the full control effect.

| Compound | fluorescence, % of fluorescent control | outcome |
| --- | --- | --- |
| COc1cnc(NS(=O)(=O)c2ccc(N)cc2)nc1 | 0.0444% [at 18.6 µM] (inactive) | – |
| CCCCCCCCOCCC#N | – | inactive |
| NC[C@H]1O[C@H](O[C@H]2[C@H](O)[C@@H](O[C@H]3O[C@H](CO)[C@@H](O)[C@H](N)[C@H]3O)[C@H](N)C[C@@H]2N)[C@H](N)[C@@H](O)[C@@H]1O | – | inactive |
| C=CCOC(=O)CCCCCCCC | – | inactive |
| CC(C)(Sc1cc(C(C)(C)C)c(O)c(C(C)(C)C)c1)Sc1cc(C(C)(C)C)c(O)c(C(C)(C)C)c1 | -1.27% [at 18.6 µM] (inactive) | – |
| CC(=O)c1c(C)cc(C(C)(C)C)cc1C | – | inactive |
| Nc1cc(S(=O)(=O)O)ccc1O | – | inactive |
| O=C(O)Cc1ccccc1Oc1ccc(Cl)cc1Cl | – | inactive |
| CCCCCCCCC1CO1 (centres undefined) | – | inactive |
| N=C(N)N | – | inactive |
| COC(=O)c1ccc(C(=O)O)cc1 | – | inactive |
| CC(C)CC(=O)N[C@H](C(=O)N[C@H](C(=O)N[C@@H](CC(C)C)[C@@H](O)CC(=O)N[C@@H](C)C(=O)N[C@@H](CC(C)C)[C@@H](O)CC(=O)O)C(C)C)C(C)C (Isovaleryl-VV[Sta]A[Sta]-OH) | – | inactive |
| Cc1ccc(O)c([N+](=O)[O-])c1 | – | inactive |
| Cc1ccc(NC(N)=O)cc1 | – | inactive |
| CCOCCOCCOC(C)=O | – | inactive |
| CCCCCCCCCCCCCC(=O)OCC | – | inactive |
| C[C@@H]1CC[C@@]2(OC1)O[C@H]1C[C@H]3[C@@H]4CC[C@H]5C[C@@H](O)CC[C@]5(C)[C@H]4CC(=O)[C@]3(C)[C@H]1[C@@H]2C | 0.373% [at 18.6 µM] (inactive) | – |

| Compound | fluorescence, % of fluorescent control | outcome |
| --- | --- | --- |
| CC(=O)Nc1ccc(S(=O)(=O)Nc2cc(C)on2)cc1 | – | inactive |
| C=CCn1cc[n+](C)c1 | – | inactive |
| CCCC[O][Al]([O]CCCC)[O]CCCC | – | inactive |
| CCOC(=O)CC | – | inactive |
| OCCC(F)(F)C(F)(F)C(F)(F)C(F)(F)C(F)(F)C(F)(F)F | – | inactive |
| C[n+]1ccccc1/C=N/O | -1.07% [at 18.6 µM] (inactive) | – |
| c1coc(Cn2cccc2)c1 | – | inactive |
| CCCCC(CC)COC(=O)CC#N (centres undefined) | – | inactive |
| CC(C)c1cc(C(C)C)cc(C(C)C)c1 | – | inactive |
| CCOC(=O)[C@H](CCc1ccccc1)N[C@H]1CS[C@H](c2cccs2)CN(CC(=O)O)C1=O | – | inactive |
| COc1cc(OC)cc(OC)c1 | – | inactive |
| O=C(O)COc1ccc2ccccc2c1 | – | inactive |
| Cc1cccc(N)n1 | – | inactive |
| O=C(c1ccccc1)c1cccc(O)c1 | – | inactive |
| CCCCCCCC(=O)N(C)C | – | inactive |
| CC/C=C\CCOC(=O)c1ccccc1 | – | inactive |
| CCCOc1ccc(C(=O)OCCN(CC)CC)cc1N | – | inactive |
